Compound activity as filed in PubChem BioAssay.
Most compounds without a hit are left out; they make up all but 6% or so of the library.
D3 antag = blocks the human D3 dopamine receptor | D3R cells, DiscoveRx beta-arrestin luminescence, antagonist mode; active compounds read low | AID 652054 | max response, negative = inhibition, % | 2.5% of 360,000 active; in the data active means max response below about -50%; inconclusive means no clear call, values can overlap the other calls
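Cells expressing the human receptor were seeded at 1500 cells/well, incubated overnight at 37 degrees C in 5% CO2, then exposed to library compounds with dopamine controls for 90 minutes at 37 degrees C before luminescent detection.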
D1 ag = agonists of human D1 dopamine receptor. activation, % at 2 µM. P21728. 1% of 360,000 active. AID 504660. HEK293 T-REx D1 cells, calcium flux, agonist mode; in the data active means activation above about 30%
Target sequence (P21728 whole entry, looked up): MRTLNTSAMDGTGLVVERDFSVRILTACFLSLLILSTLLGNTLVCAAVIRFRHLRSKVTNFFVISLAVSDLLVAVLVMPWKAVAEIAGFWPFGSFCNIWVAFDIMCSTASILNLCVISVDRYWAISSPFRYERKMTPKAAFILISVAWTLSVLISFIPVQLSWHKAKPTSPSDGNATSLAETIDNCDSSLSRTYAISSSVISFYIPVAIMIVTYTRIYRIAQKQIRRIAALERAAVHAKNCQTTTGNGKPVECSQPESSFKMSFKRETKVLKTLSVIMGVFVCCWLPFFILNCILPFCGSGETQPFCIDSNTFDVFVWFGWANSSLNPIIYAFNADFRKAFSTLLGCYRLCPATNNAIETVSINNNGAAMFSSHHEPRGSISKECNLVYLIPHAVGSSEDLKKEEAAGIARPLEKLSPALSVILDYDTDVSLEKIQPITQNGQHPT
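Tetracycline-induced HEK293 TREx D1 cells, force-coupled to calcium signalling, were dye-loaded with a no-wash calcium kit. Compound was pin-added after a 10 s baseline. Fluorescence was read kinetically at 1 cycle/s for 180 s, with calcium rises flagged as agonism.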
D1 PAM = potentiators of human D1 dopamine receptor; P21728; HEK293 TREx D1 cells, calcium flux, dopamine EC20 potentiation; potentiation, % at 10 µM; 0.036% of 360,000 active; AID 504651; in the data active means potentiation above about 30%
DRD3 agonist = agonists of human D3 dopamine receptor | P35462 | D3R DiscoveRx beta-arrestin cells, luminescence, 90 min | max activation, % | 0.58% of 410,000 active; in the data active means max activation above about 30%
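Cells at 1500/well, incubated overnight, then treated with pinned compounds (dopamine as control) for 90 min at 37 degrees C. DiscoveRx reagent added for 30 - 60 minutes at room temperature; luminescence read.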
D1 antagonist = human D1 dopamine receptor antagonism; HEK293 TREx D1 cells, calcium flux, dopamine EC80; active compounds read low; 3.2% of 360,000 active; activity change, negative = inhibition, % at 10 µM; in the data active means activity change below about -30%
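Calcium flux readout: force-coupled, inducible Hek293 Trex D1 line, cells induced overnight at 30 C with tetracycline, dye-loaded 30–90 min at RT. Antagonism scored against EC80 dopamine challenge given 180 s after compound.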
Large screens that a line does not name were inactive.

Cc1ccc(NC(=O)Cn2nnc(C(=O)NCCc3ccccc3)c2N)cc1	none (no result: D3 antag)
CCn1c(C(=O)NCc2cc(Br)ccc2OC)cc2oc3ccccc3c21	none (no result: D3 antag)
COc1ccc(-c2cn3c(n2)sc2cc(C(=O)NCCC4=CCCCC4)ccc23)cc1	none (no result: D3 antag)
O=C(NCc1ccc(-c2csnn2)cc1)c1cccs1	D3 antag -51
Cc1ccc(NC(=O)c2sc3nc[nH]c(=O)c3c2C)c(C)c1	D1 antagonist -48
CCn1c(=N)n(CCOc2ccc(Br)cc2)c2ccccc21	D1 ag 89 (no result: D3 antag)
Nc1c(C(=O)Nc2cccc(F)c2)sc2nc(-c3cccs3)ccc12	D1 ag 32.5 (no result: D3 antag)
O=C(CC1NCCNC1=O)Nc1cccc(F)c1 (configuration not stated)	none (no result: D3 antag)
COc1ccc(N2CCN(CCCNC(=O)c3ccc4nc(N5CCCCC5)sc4c3)CC2)cc1	D1 antagonist -57 (no result: D3 antag)
COC(=O)c1cc(NC(=S)NCc2ccc(Cl)cc2)cc(C(=O)OC)c1	none
O=C(COc1ccccc1[N+](=O)[O-])Nc1ccc(N2CCN(C(=O)c3cccs3)CC2)cc1	DRD3 agonist 34
Cc1cc2cc(C(c3nnnn3CC3CCCO3)N3CCCc4ccccc43)c(=O)[nH]c2cc1C (configuration not stated)	D3 antag inconclusive
CCOc1ccc(NC(=O)CN(C)S(=O)(=O)c2ccc3c(c2)c(=O)n(C)c(=O)n3C)cc1	none (no result: D3 antag)
Cc1nn(Cc2ccccc2)c2sc(C(=O)NCc3cccnc3)cc12	D3 antag inconclusive, D1 antagonist -47.4
CC1(C)C(\C=C/C=C\C=C/C=C2/N(CCCCS(=O)(=O)O)c3ccc4ccccc4c3C2(C)C)=[N+](CCCCS(=O)(=O)[O-])c2ccc3ccccc3c21	none (no result: D3 antag, D1 ag, D1 PAM, D1 antagonist)
Cc1cccc(C)c1NC(=O)COC(=O)c1c2c(nc3ccccc13)/C(=C\c1ccc3c(c1)OCO3)CCC2	D3 antag -58, D1 ag 94, D1 antagonist -33
Cc1nc(NC(=O)c2ccco2)sc1C(=O)O	D1 antagonist -35
Cn1ncc(Cl)c1C(=O)N/N=C/c1ccccn1	none
CCN1CCN(c2ccc(NC(=O)COc3ccccc3Cl)cc2)CC1	D3 antag -64, D1 antagonist -42
O=C(Nc1ccc2oc(-c3ccc4ccccc4c3)nc2c1)c1cc(Cl)ccc1Cl	none (no result: D3 antag)
O=C(Cn1c(-c2cccs2)cc2ccccc21)NCc1ccccc1Br	none (no result: D3 antag)
O=C(NCCN1CCC(n2c(=O)[nH]c3ccccc32)CC1)c1ccc(F)c(F)c1	D3 antag -93 (no result: D1 ag, D1 PAM, D1 antagonist)
Cc1ccc(-n2cc(CNCCc3cscn3)c(-c3ccc(F)cc3)n2)cc1	none
Fc1cccc(CNc2ncnc3ccc(-c4ccoc4)cc23)c1	none (no result: D3 antag, DRD3 agonist)
CCCCCCCCNS(=O)(=O)CCNCc1ccccc1OC	D3 antag -51 (no result: D1 ag, D1 PAM, D1 antagonist)
C=C1SC(Nc2c(C)cc(C)cc2C)=NC12CCCCC2	D3 antag -54
c1ccc2c(c1)ccn1c(Cc3ccsc3)c(C3CCCCC3)nc21	D3 antag -82.6 (no result: D1 ag, D1 PAM, D1 antagonist)
CC1(C)CC(=O)C(N=Nc2ccc(F)cc2)=C(O)C1	D1 antagonist -42
COc1ccc(OC)c(NC(=O)Cn2cnc3onc(-c4ccc(Cl)cc4)c3c2=O)c1	none (no result: D3 antag)
CCCCC(O)C(=O)Nc1cc(C(F)(F)F)ccc1Cl (configuration not stated)	none (no result: D3 antag, DRD3 agonist)
CCc1nnc(NC(=O)CSc2nccn2Cc2ccccc2)s1	none (no result: D3 antag)
COc1ccc(NC(=O)C(NC(=O)/C=C\c2ccc3c(c2)OCO3)c2ccccc2)cc1 (configuration not stated)	none (no result: D3 antag)
CCN(CCCNC(=O)Cn1ncc2c(=O)oc3ccccc3c21)c1cccc(C)c1	D1 antagonist -37
COCCCNC(=O)c1ccc2c(c1)N(Cc1ccccc1)C(=O)c1ccccc1S2	none (no result: D3 antag)
CSCC(C)N1CCC(CO)(CCc2ccccc2)CC1 (configuration not stated)	none
CCO[C@@H]1OC(C(=O)NCc2ccccc2)=C[C@H](c2cn(C(C)=O)c3ccccc23)[C@H]1CCCO	DRD3 agonist 67
Cc1cc(O)c(C(C)C)cc1C1(c2cc(C(C)C)c(O)cc2C)OC(=O)c2ccccc21	DRD3 agonist 61
CCCNC(=O)Cn1nc(-c2ccc(OC)cc2)c2cnc3ccc(F)cc3c21	none (no result: D3 antag)
Cc1c(Cl)cccc1-n1ncc(C(=O)Nc2ccc(Br)cc2F)c1C1CCNCC1	none (no result: D3 antag)
CCN1CCN(C(=O)c2ccc3c(c2)N(Cc2ccccc2F)C(=O)c2ccccc2S3(=O)=O)CC1	D3 antag -61.0
Cc1ccc(NC(=O)C(Cc2c[nH]c3ccccc23)NC(=O)OCC(C)C)cc1 (configuration not stated)	none (no result: D3 antag)
COc1ccc(C(CNC(=O)c2cc3ccccc3o2)N2CCCC2)cc1 (configuration not stated)	D3 antag -84 (no result: D1 PAM)
Cc1cn2c(=O)c(S(=O)(=O)NCc3ccccc3Cl)c(C)nc2s1	none (no result: D3 antag)
COc1cccc2sc(N(CCCN(C)C)C(=O)c3sc4ccccc4c3Cl)nc12	D1 antagonist -73
O=c1oc2c3c4c(cc2c(C(F)(F)F)c1CCN1CCOCC1)CCCN4CCC3	D1 ag 178
Cc1ccc(CS(=O)(=O)CCC(=O)NCc2ccccc2Cl)cc1	D1 ag 43.3
C[C@H](NC(=O)c1nc[nH]c1C(=O)N[C@H](C)c1ccccc1)C(=O)OC(C)(C)C	none
Cc1cc(Br)ccc1NC(=O)c1coc(=O)c2ccccc12	none (no result: D3 antag)
CN1CC(=O)Nc2cc(C(=O)O)ccc21	D1 antagonist -31.0 (no result: D3 antag)
CCN(CC)c1ccc2c(c1)oc(=O)c1c(Cl)cc(=O)oc12	D3 antag -91.1, D1 ag 141.8, D1 antagonist -38.1
OC(COc1ccc2c(c1)OCO2)CN1CCCCC1 (configuration not stated)	none
COc1cc(S(=O)(=O)N2CCC(O)(c3cccc(C(F)(F)F)c3)CC2)ccc1-n1cnnn1	D3 antag -82
Cc1ccccc1N1CCN(CCCCN2C(=O)C3CCCN3C2=O)CC1 (configuration not stated)	D3 antag -84, D1 antagonist -57
O=C(OCn1ncc(Br)c(Br)c1=O)c1ccc(F)cc1	D3 antag -82.9
O=C(CSc1ncnc2c1oc1ccccc12)OCc1ccccc1	DRD3 agonist 30
CC(=O)c1cc(F)c(N2CCN(C(=O)c3ccco3)CC2)cc1C	D1 antagonist -31.7
COc1ccccc1C(CCNCc1ccccc1)c1ccc(OC(C)C)cc1 (configuration not stated)	none
Brc1ccc2[nH]c3c(N4CCc5ccccc5C4)ncnc3c2c1	none (no result: D1 antagonist)
O=c1oc2ccccc2c(Nc2ccc(Cl)cc2)c1[N+](=O)[O-]	D1 ag 33
CCC12CN3CC(C)(CN(C1)C3c1c[nH]c3ccccc13)C2=O (configuration not stated)	none (no result: D3 antag)
CN1CCN(c2nc(N3CCN(CCO)CC3)nc3ccccc23)CC1	none
Cc1ccc(NC(=O)OC(C)CNC(=O)Oc2cccc(C)c2)cc1 (configuration not stated)	D1 antagonist -32
Cc1ccc(Cn2nnc3sc4c(c3c2=O)CCC(C)C4)cc1 (configuration not stated)	none (no result: D3 antag)
